High-throughput results deposited in PubChem BioAssay by National Center for Advancing Translational Sciences (NCATS).
FLuc modulator – firefly luciferase modulation, counter-screen for miR-21 project; actives 6.9% (n = 360,000); purified FLuc, Km substrates, luminescence inhibition; Potency, µM (highest dose often 57.5 µM), for the others: top-dose activity change, negative = inhibition, hits mostly inhibitors; P08659; AID 588342;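 further: plate controls were vehicle for no effect and reference inhibitor for full effect; nearly all actives have a fitted effect of over 55% in size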
Target sequence (P08659 whole entry, looked up): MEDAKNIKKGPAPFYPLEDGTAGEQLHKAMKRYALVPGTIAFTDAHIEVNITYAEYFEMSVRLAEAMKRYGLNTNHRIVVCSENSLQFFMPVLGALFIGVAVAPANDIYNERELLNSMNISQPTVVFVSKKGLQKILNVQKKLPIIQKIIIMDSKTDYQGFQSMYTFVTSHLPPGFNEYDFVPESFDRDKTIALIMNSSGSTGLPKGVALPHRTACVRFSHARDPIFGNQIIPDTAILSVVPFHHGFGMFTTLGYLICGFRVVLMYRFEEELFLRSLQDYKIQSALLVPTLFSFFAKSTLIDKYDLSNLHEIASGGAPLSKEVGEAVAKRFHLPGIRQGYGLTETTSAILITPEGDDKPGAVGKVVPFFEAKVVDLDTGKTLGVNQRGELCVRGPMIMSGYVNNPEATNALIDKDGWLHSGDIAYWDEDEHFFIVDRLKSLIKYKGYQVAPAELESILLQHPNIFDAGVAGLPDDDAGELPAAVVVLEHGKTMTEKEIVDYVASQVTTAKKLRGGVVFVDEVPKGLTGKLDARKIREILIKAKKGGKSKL
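Purified P. pyralis luciferase (10nM final) with 10uM D-luciferin and 10uM ATP (Km levels) in 50mM Tris acetate pH 7.5, 10mM Mg acetate, 0.01% Tween-20, 0.05% BSA; qHTS 6-point titration, ~60 µM downward; luminescence read.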
uPA generation – cell surface uPA generation inhibition; cell surface uPA generation assay, qHTS; Potency, µM (highest dose often 38.3 µM), without a hit: at the highest dose activity change, negative = inhibition, most hits filed as inhibitors; actives 0.31% (n = 330,000); AID 540303; active means well fitted inhibition curve with a large enough effect; inconclusive means small, poorly fitted or top-dose-only effect; inactive means no such curve, though single readings can be large or run the other way; tested in mouse RAW 264.7 cells; further: on the % scale 0 is the no-effect control and ±100 the full control effect; nearly all actives have a fitted effect of over 55% in size
Rab9 prom act – activates the Rab9 promoter; Huh7 Rab9 promoter-luciferase reporter, luminescence, 24 h; Potency, µM (titrated, usually from 9.22 µM), without a hit: top-dose activation, negative = inhibition, hits mostly activators; actives 2.8% (n = 320,000); further: % of control where 0% means no effect; nearly all actives have a fitted effect of over 60% in size
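Huh7 reporter line, Rab9 promoter upstream of luciferase. Compound exposure 24 h at 37 °C in reduced-serum medium with 10% FBS. Read-out: luminescence.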
ELG1 genotoxic – induces genotoxicity in HEK293T cells with luciferase-tagged ELG1 | HEK293T ELG1-luciferase reporter, luminescence, 16 h | Potency, µM (highest dose often 46 µM), for the others: at the highest dose activity change, positive = activation, actives largely listed as activators | actives 1.3% (n = 330,000) | AID 504466; further: % of control where 0% means no effect; nearly all actives have a fitted effect of over 60% in size
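HEK293T cells expressing luciferase-tagged ELG1 were treated with compound or DMSO for 16 hr at 37°C. Luciferase activity was then read after 30 min with ONE-Glo at room temperature; rising signal flags genetic stress.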
NPC1 prom act – activators of NPC1 promoter. Huh7 NPC1 promoter luciferase reporter, 24 h. Potency, µM (top dose mostly 9.22 µM), for inactives: top-dose activation, most hits filed as activators. actives 2.4% (n = 320,000); further: % of control where 0% means no effect; nearly all actives have a fitted effect of over 60% in size
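Cells: Huh7 expressing luciferase under the NPC1 promoter, 1500/well. Seeded 2 h, compound added, incubated 24 h at 37 °C. Luciferase reagent, 10 min ambient, then luminescence.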
SMN2 splice enh – increases expression of the SMN2 splice variant | HEK293 SMN2-luciferase splicing reporter, luminescence, 30-36 h | Potency, µM (highest dose often 46.1 µM), for inactives: at the top dose activity change, positive = activation, most hits filed as activators | actives 2.8% (n = 210,000); further: % of control where 0% means no effect; nearly all actives have a fitted effect of over 55% in size
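qHTS luciferase splicing reporter: luminescence rises when SMN2 exon 7 is included in transfected HEK293 cells. Compound exposure lasted 30-36 h at 37C, with 4.5 mM final sodium butyrate as control, followed by a ONE-Glo read.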
* marks the source's active call; other numbers are inactive results; ? = inconclusive; . = not tested or not shown. Compounds with a hit are over-represented: about 7.3% of the library has one in this group of screens. Unless noted, the call rests on the fitted dose curve; in most records, active means well fitted curve in the direction sought with a large enough effect; inconclusive means small, poorly fitted or top-dose-only effect, or another doubt; inactive means no such curve, though single readings can be large; an effect the other way counts as inactive or inconclusive. Potency means the concentration at half of the fitted maximal effect.

SMILES	FLuc modulator	uPA generation	Rab9 prom act	ELG1 genotoxic	NPC1 prom act	SMN2 splice enh
COc1ccc(C)c2sc(N(Cc3cccnc3)C(=O)COc3ccccc3)nc12	-3%	.	.	.	.	.
CCc1ccc(C(=O)NC2=NC(c3cc(OC)ccc3OC)CC(=O)N2)cc1 (centres undefined)	-1%	.	.	.	.	7%
Cn1c(CN2CCCC2)nc2cc(NC(=O)c3ccco3)ccc21	?	-1%	?	15µM*	24%	?
COc1cccc2oc3cc(C#CC4(O)CCCCC4)ccc3c(=O)c12	0.6µM*	7.1µM*	0.35µM*	0.41µM*	0.35µM*	.
Cc1ccc(-c2cc(C(=O)N/N=C\c3cnn(C)c3C)c3ccccc3n2)cc1C	0.67µM*	-12%	25%	?	12%	1%
CC(C)Oc1ccccc1/C=N/NC(=O)c1ccccc1Cl	?	3%	0%	0%	26%	.
O=C(CN1C(=O)CSc2ccc(S(=O)(=O)N3CCCC3)cc21)Nc1cccc(Cl)c1	-12%	.	.	.	.	.
CCOc1cccc2sc(NC(=O)c3ccc(S(=O)(=O)N4CCCc5ccccc54)cc3)nc12	-17%	.	.	.	.	.
CC(=O)NC(c1cc(Cl)c2cccnc2c1O)C1CC1 (centres undefined)	0%	4µM*	-33%	15%	-33%	.
CCOC(=O)CNC(=O)CSc1nnc(SCC(=O)NCC(=O)OCC)s1	-3%	.	3%	5%	2%	-32%
COc1ccccc1CN(Cc1c(Cl)cccc1Cl)S(=O)(=O)c1ccc(Br)cc1	3%	.	.	.	.	.
COC(=O)CSc1nnc(-c2c[nH]c3ccccc23)o1	15µM*	2%	-1%	2%	-4%	.
O=C(Nc1ccccc1)N1CCN(CCc2ccccc2)CC1	-2%	-7%	-1%	3%	-1%	7%
C/C(=N\Nc1nc(C)cc(-c2ccccc2)n1)c1ccc(O)cc1	4.3µM*	10µM*	-31%	-3%	13%	.
CCCc1nnc(NC(=O)Cc2coc3ccc(C(C)C)cc23)s1	-4%	.	.	.	.	1%
Fc1ccccc1/C=N/Nc1nc(-c2ccccn2)nc2ccccc12	9.5µM*	.	-28%	9%	-24%	.
COc1ccc2[nH]cc(CCO)c2c1	.	.	.	.	.	11%
N#CCC(=O)Nc1ccc(C(=O)OCC(=O)c2ccc3c(c2)OCO3)cc1	?	4%	4µM*	12%	?	.
CCOc1ccc(NC(=O)CSc2nnnn2C2CC2)cc1S(=O)(=O)N1CCCC1	0%	-52%	-3%	2%	-1%	.
O=C(CN1CCc2ccccc2C1)Nc1ccc(Br)cc1	?	-2%	-8%	10%	-1%	11%
COc1cccc(-c2nnc(NC(=O)c3ccccc3Br)o2)c1	-13%	?	0%	-9%	0%	.
O=S(=O)(c1ccccc1)c1nnn2c1nc(NCc1ccccc1)c1sccc12	0%	.	.	.	.	.
CCCc1nn2c(C)c(-c3ccccc3)nc2s1	1.5µM*	.	.	.	.	26%
O=C(/C=C/c1ccc2c(c1)OCO2)N1CCOCC1	17µM*	-2%	26%	11%	19%	.
CCC(CC)c1nn2c(=O)cc(COc3ccc(NC(=O)c4ccc(Cl)cc4)cc3)nc2s1	-1%	.	.	.	.	20%
SMILES	FLuc modulator	uPA generation	Rab9 prom act	ELG1 genotoxic	NPC1 prom act	SMN2 splice enh
CCC(Sc1nc2nccnc2c(=O)n1Cc1ccc(Cl)cc1)C(=O)NC1CCCCC1 (centres undefined)	0%	.	.	.	.	.
COCn1c(-c2cccc(Br)c2)nc2ccccc21	17µM*	.	22%	?	2%	.
CCOc1ccccc1CNC(=O)CCCN1C(=O)CCn2nc(-c3cccn3C)cc21	-7%	.	.	.	.	.
O=C(N/N=C/c1ccc2ncccc2c1)c1ccco1	1.3µM*	-13%	0.32µM*	2.6µM*	?	0.56µM*
CC(C)(C)C1CCc2c(sc3nc(SCC(=O)O)nc(N)c23)C1 (centres undefined)	2.4µM*	-3%	11%	?	18%	.
C=CCn1c(C)cc(C(=O)CSc2nnc(NCc3ccccc3)s2)c1C	17µM*	-13%	11%	13%	7%	3%
O=C(c1cc(-c2ccccc2Cl)nc2ccc(Br)cc12)N1CCN(c2ccccn2)CC1	.	-13%	.	.	.	.
CC1Cc2ccccc2N1C(=O)/C=C/c1cccc(F)c1 (centres undefined)	6µM*	-5%	1.8µM*	?	2.2µM*	11µM*
O=C(Cc1ccccc1)Nc1cccc(-c2nc3cccnc3s2)c1	-4%	.	.	.	.	.
Cc1ccc(Nc2nc(N)nc(CC#N)n2)cc1	11µM*	6%	?	18µM*	?	18µM*
Cc1cc(C(=O)Nc2sc3c(c2C#N)CCC3)no1	5.4µM*	?	29%	6.5µM*	-3%	?
O=C1CCCN1c1ccc(N2CCCC2=O)cc1	3%	-3%	-4%	1%	-7%	.
O=C(NC(=S)Nc1ccc(N2CCOCC2)cc1)c1cccs1	24µM*	-13%	0.79µM*	9%	?	.
Cc1ccc(C(=O)N2CCN(c3cccc(Cl)c3)CC2)cc1-n1c(C)nc2cccnc21	-2%	.	.	.	.	.
O=C(/C=C/c1ccc([N+](=O)[O-])cc1)Nc1cccnc1	5.4µM*	-7%	3.5µM*	?	2.8µM*	13µM*
Cc1cc(C)n(C(=O)/C=C/c2cccs2)n1	17µM*	-6%	-4%	4%	-10%	.
COc1ccccc1CC(=O)NCc1csc(-c2cccs2)n1	17µM*	3%	?	16%	?	.
Cc1ccc(CNC(=O)Cn2nc(N3CCN(c4ccccc4)CC3)ccc2=O)cc1	-14%	.	.	.	.	.
COc1ccc(-n2c(=O)c3sc4ccccc4c3n(CC(=O)NC3CCCCC3)c2=O)cc1	-2%	.	.	.	.	-15%
CCOC(=O)Cc1csc(NC(=O)c2ccc3ncsc3c2)n1	15µM*	-11%	24%	3%	-23%	.
CCC(=O)c1ccc(/C=C/c2nc3ccccc3n2C)o1	3.4µM*	-12%	0.32µM*	-3%	0.5µM*	3.2µM*
C=CS(=O)(=O)N(Cc1ccc(Cl)c(Cl)c1)C[C@@H](O)CO	.	3.5µM*	.	-10%	.	.
C=CCn1c(C)cc(C(=O)CSc2nc3ccccc3o2)c1C	1.9µM*	-2%	?	1.6µM*	0.63µM*	?
COc1[nH]c(/N=C/c2ccccc2)c(C#N)c1C#N	?	1%	2%	0%	2%	-11%
Cc1cccc(-c2nc(CCNC(=O)Cc3ccccc3)cs2)c1	-19%	.	.	.	.	.
NC(=O)c1cnn(-c2ccc3ccccc3c2)c1N	?	.	4µM*	?	27%	18µM*
CCc1ccc(/C=C2/SC(=S)N(CCC(=O)Nc3cccc(C(=O)O)c3)C2=O)cc1	2.1µM*	0%	25%	?	?	.
Nc1cccc(-c2ccc(CO)o2)c1	17µM*	-2%	0%	8%	0%	.
